# Screens (PubChem BioAssay)
# Pf growth 96h: inhibits malaria parasite growth, 96 h. P. falciparum luciferase reporter growth, 96 h. Potency, µM (top dose mostly 28.7 µM), for the others: at the highest dose activity change, negative = inhibition, most hits filed as inhibitors. actives 6.9% (n = 320,000). AID 504834; also: potency is read from the fitted curve at half-maximal effect; % is scaled to controls: 0 for no effect and ±100 for the full control effect
#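 Two parasite generations (96 h, 37 C, 5% CO2) of compound exposure in infected erythrocytes (0.05% parasitemia, 2% hematocrit). Luciferase-reporter P. falciparum; decreased luminescence indicates inhibited growth, aimed at apicoplast-acting delayed death.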
# Cycloheximide cs: counter-screen hit for Shiga toxin inhibitors, cycloheximide; AID 2314; cell reporter, cycloheximide protein synthesis inhibition counterscreen; max response, %; actives 12% (n = 300,000); in the data active = max response mostly above about 13%, no sharp cut-off; inactive = mostly below about 14%; also: read at 38.3 µM for the half of the compounds with a filed dose; 0% is about no effect
# Giardia FBPA inh: blocks Giardia fructose-bisphosphate aldolase activity; AID 2451; Potency, µM (series often up to 59.6 µM), without a hit: at the highest dose activity, negative = inhibition, usual class: inhibitors; actives 0.71% (n = 290,000); A8B2U2; purified Giardia FBPA; also: potency is read from the fitted curve at half-maximal effect; % is scaled to controls: 0 for no effect and ±100 for the full control effect; nearly all actives have a fitted effect of over 55% in size
# Target sequence (A8B2U2 whole entry, looked up): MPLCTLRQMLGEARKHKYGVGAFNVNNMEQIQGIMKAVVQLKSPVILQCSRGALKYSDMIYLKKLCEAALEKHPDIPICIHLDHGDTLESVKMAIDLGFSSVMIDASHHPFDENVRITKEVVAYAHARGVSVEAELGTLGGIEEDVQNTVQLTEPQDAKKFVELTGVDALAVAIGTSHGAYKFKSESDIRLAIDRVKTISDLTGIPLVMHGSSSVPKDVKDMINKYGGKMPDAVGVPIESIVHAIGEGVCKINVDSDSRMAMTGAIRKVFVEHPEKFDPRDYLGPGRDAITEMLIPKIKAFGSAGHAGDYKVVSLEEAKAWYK
#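 Giardia FBPA (40 nM reagent) was preincubated 10 min at RT with compound (up to 57.5 uM final), then substrate plus GAPDH/TPI/NAD/arsenate coupling system with diaphorase/resazurin was added; resorufin fluorescence (525/598 nm) was read after 20 min.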
# Pf growth 48h: inhibits P. falciparum growth in the first generation, 48 h; Potency, µM (highest dose often 28.7 µM), for the others: top-dose activity change, negative = inhibition, usual class: inhibitors; P. falciparum luciferase growth in erythrocytes, 48 h; actives 5.9% (n = 310,000); AID 504832; also: potency is read from the fitted curve at half-maximal effect; % is scaled to controls: 0 for no effect and ±100 for the full control effect
#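 Cell-based growth assay: transgenic P. falciparum expressing firefly luciferase, cultured in red cells within RPMI 1640 containing 0.5% w/v Albumax, 24 mM bicarbonate and gentamycin. A drop in luciferase activity indicates inhibition.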
# Shiga inhibitor: inhibitors of Shiga toxin in Vero cells | AID 2315 | actives 9.2% (n = 290,000) | Vero cells, Shiga toxin protein synthesis inhibition reporter | inhibition, % at 38.7 µM; in the data active = inhibition mostly above about 28%, no sharp cut-off; inactive = mostly below about 43%; also: 0% is about no effect
# NS1 function inh: influenza NS1 inhibition. actives 0.4% (n = 270,000). Potency, µM (highest dose often 46.1 µM), for inactives: at the highest dose activity, positive = more growth; calls by dose curve; also: potency is read from the fitted curve at half-maximal effect; actives are rising curves; nearly all actives have a fitted effect of over 50% in size
#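 A cell-based growth assay was used: compounds that relieve NS1-induced slow growth of budding yeast raise OD600. Assay medium was yeast nitrogen base with ammonium sulphate and -URA supplement, pH 6.0, with 2% galactose.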
# * marks the source's active call; other numbers are inactive results; ? = inconclusive; · = no result shown; [ ] = remark or other dose. Shown are actives, neighbours in structure and some others; about 21% of the full set was active somewhere. Unless noted, calls follow the shape of the dose curve; as a rule, active = well fitted curve in the direction sought with a large enough effect; inconclusive = small, poorly fitted or top-dose-only effect, or another doubt; inactive = no such curve, though single readings can be large; an effect the other way counts as inactive or inconclusive.
SMILES,Pf growth 96h,Cycloheximide cs,Giardia FBPA inh,Pf growth 48h,Shiga inhibitor,NS1 function inh
Cc1ccccc1NC(=S)N(CCc1c(C)[nH]c2ccc(F)cc12)Cc1cccnc1,?,-3,1%,?,-3,·
COCCCNC(=O)c1sc2ncn(CC(=O)Nc3ccc(C)c(Cl)c3)c(=O)c2c1C,3%,-2,0%,3%,18,·
Nc1c(C(=O)NCc2ccco2)c2nc3ccccc3nc2n1Cc1ccc(F)cc1,?,5,?,1.9µM*,7,16%
CCCCCOc1ccc(C(O)C(CN2CCOCC2)c2ccccc2)cc1 (configuration not stated),-4%,-1,?,2.6µM*,-3,-27%
O=C(Nc1ccc(N2CCCC2=O)cc1)c1cccc(F)c1,·,39*,4%,161%,76*,6%
COc1ccc(OCc2cc(C(=O)NC3CCOCC3)no2)c2ccccc12,?,22*,·,?,18,-10%
CC(=O)c1sc(NC(=O)c2cccs2)nc1C,26%,10,4%,-10%[0.00184 µM],24,-35%
CCOc1ccc(S(=O)(=O)N(C)c2ccc(OCC(=O)Nc3ccccc3F)cc2)cc1,?,·,·,-3%,·,·
CCN(CC)CCNC(=O)CCn1nc(-c2ccc(Cl)cc2)ccc1=O,1%,-4,7%,2%[0.00184 µM],-3,-1%
CO[C@@H]1/C=C\O[C@]2(C)Oc3c(C)c(O)c4c(O)c(cc(O)c4c3C2=O)NC(=O)/C(C)=C\C=C/[C@H](C)[C@@H](O)[C@H](C)[C@H](O)C(C)[C@H](OC(C)=O)[C@@H]1C (some centres not stated),·,·,·,·,·,-11%
O=C(O)c1ccccc1NC(=O)c1cc(-c2ccccc2)nc2ccccc12,-19%,-4,8%,4%,-5,-12%
O=C(Nc1cccnc1)c1cccc(S(=O)(=O)N2CCCCC2)c1,-17%,-2,-5%,-22%,-12,-3%
COc1ccccc1/C=C/C=N/N1CCN(Cc2ccccc2)CC1,5%,13*,2%,7%,-6,-6%
O=C(Nc1ccccc1)C1CC2CCCC(C1)C2=O (configuration not stated),3.7µM*,9,-2%,10%,-3,-2%
CC(=O)Nc1ccc2c(c1)CCc1ccccc1-2,-17%,46*,-2%,·,97*,-34%
Fc1ccccc1N1CCN(C(c2cccs2)c2nnnn2CCc2ccccc2)CC1 (configuration not stated),?,8,-1%,8.3µM*,35,1%
C=C1c2c(Cl)ccc(O)c2C(O)=C2C(=O)[C@@]3(O)C(O)=C(C(N)=O)C(=O)[C@@H](N(C)C)[C@@H]3[C@@H](O)[C@H]12,0.72µM*,·,-18%[21.7 µM],4.1µM*,·,·
Cc1ccc(SCC(=O)Nc2ccc(N3CCN(C)CC3)c(F)c2)c(C)c1,?,24*,2%,?,37,9%
CSc1cccc(NC(=S)NCCCN2CCN(c3ccc(F)cc3)CC2)c1,8.3µM*,-1,1%,?,-12,2%
Cc1cc(C(=O)OCC(=O)N2CC(C)OC(C)C2)c2ccccc2n1 (configuration not stated),24%,·,·,5%,·,·
O=C(c1ccncc1)N1CCC2(CCN(Cc3ccccc3)CC2)CC1,·,·,3%,·,·,·
C=CCn1c(C)c(/C=C/c2cc[n+](C)cc2)c2ccccc21,4%,-3,-12%,0.74µM*,·,3%
CC(C)OCCCNC(=O)c1c(N)n(CC2CCCO2)c2nc3ccccc3nc12 (configuration not stated),?,4,?,3.3µM*,-12,-66%
FC(F)(F)c1ccc2c(c1)nnn2C1CCN(Cc2nnnn2Cc2ccccc2)CC1,10µM*,0,-5%,7.4µM*,3,-11%
COc1ccccc1-c1cc(C(F)(F)F)n2ncc(C(=O)N3CCc4ccccc4C3)c2n1,?,-2,5%,2.3µM*,-17,6%
SMILES,Pf growth 96h,Cycloheximide cs,Giardia FBPA inh,Pf growth 48h,Shiga inhibitor,NS1 function inh
CCN(CC(=O)O)CC(=O)O,·,·,·,·,·,0%
O=C(Nc1cccc(O)c1)N1CCOCC1,12µM*,6,0%,40%,21,10%
Cc1ccc(NC(=O)CCOc2ccccc2C)cc1C,4%,26*,5%,28%,40,-39%
O=C(NC1CCCCC1)c1ccccc1C(F)(F)F,41%,9,6%,19%,20,3%
FC(F)(F)c1cnc(N2CCCN(C(=S)Nc3ccccc3)CC2)c(Cl)c1,1.9µM*,1,3%,1.7µM*,19,3%
O=C(Cc1cccs1)Nc1nc(-c2ccccc2)cs1,19%,10,-5%,·,29,-53%
COc1cc2c(cc1OC)C(C)N(C(=O)c1sccc1C)CC2 (configuration not stated),?,-7,·,-3%,12,-25%
NC(N)=NCC1COc2ccccc2O1 (configuration not stated),2.1µM*,·,·,?,·,·
COc1ccc(Cl)c(NC(=O)C/C(C)=N/NC(=O)CCc2ccccc2)c1,20%,-4,0%,17%,-3,-1%
Cc1cc(NC(=O)c2ccccc2)ccc1NC(=O)Cc1ccccc1,4.1µM*,-2,1%,-12%,·,10%
COc1ccc(OC)c(CCNC(=O)CCC(=O)N2CCOc3ccc(C)cc32)c1,?,1,4%,0%,-3,7%
CCOc1ccc(C(=O)N2CCc3ccccc32)cc1,-15%,44*,-1%,?,64*,-47%
O=C(COc1ccc(S(=O)(=O)NCc2ccccc2)cc1)NCc1cccnc1,59%,-4,9%,-4%,-13,5%
O=C(CN1CCCCC1)NCC(=O)Nc1ccc(Br)cc1C(=O)c1ccccc1,122%,-3,8%,-3%,-15,3%
CCCCCCc1nc(C(N)=O)c2[nH]c(=O)n(-c3ccccc3F)c2n1,-1%,8,-4%,2%,-3,12%
COc1ccccc1CN1CCC2(CC1)CCN(C(=O)c1c(C)noc1C)CC2,·,·,4%,·,·,·
COc1cc(SC#N)ccc1N=Cc1c(C)[nH]n(-c2cccc3ccccc23)c1=O,0.74µM*,5,-1%,9.3µM*,-19,-2%
COc1ccc(C2(CNC(=O)C(=O)Nc3ccc(C)cc3)CCOCC2)cc1,?,7,-9%,?,15,2%
Cc1ccc(CCNC(=O)C23CN(Cc4ccccc4)CC2C(c2cccc([N+](=O)[O-])c2)=NO3)cc1 (configuration not stated),?,8,8%,2.9µM*,8,12%
C#CCNC(=O)c1cc2sccc2n1C,36%,13,-3%,0%,-18,-4%
CCN1CCN(Cc2ccc(NC(=O)c3cc(NC(=O)c4nccnc4N)cc(OC)c3)cc2C(F)(F)F)CC1,1.5µM*,9,0%,1.7µM*,15,-34%
O=C(NC1CC1)C1=C[C@@H](c2csc3ccccc23)C[C@@H](OCCCCO)O1,13µM*,-7,0%,10µM*,-4,-4%
NC(=O)[C@H]1CC2(CC(c3cccc(NC(=O)COc4ccc(Cl)cc4)c3)=NO2)CN1C(=O)Cc1ccc([N+](=O)[O-])cc1 (some centres not stated),12µM*,-1,-1%,8.3µM*,-4,-37%
